How the values were obtained:
Conditions in all cases: concentration: 1 μM,replicates: in singlicate; n = 1
[1] = test system: T1, NIM1
T1 construct: gene MGC42105

[2] = test system: NLK
[3] = test system: T2, OSR1
T2 construct: gene OXSR1

[4] = test system: PAK1
[5] = test system: PAK2
[6] = test system: PAK3
[7] = test system: PAK4
[8] = test system: PAK6
[9] = test system: PAK7
[10] = test system: T3, PCTK1
T3 construct: gene CDK16

[11] = test system: T4, PCTK2
T4 construct: gene CDK17

[12] = test system: T5, PCTK3
T5 construct: gene CDK18

[13] = test system: PDGFRA
[14] = test system: PDGFRB
[15] = test system: PDPK1
[16] = test system: PFTAIRE2
[17] = test system: T6, PFTK1
T6 construct: gene CDK14

[18] = test system: PHKG1
[19] = test system: PHKG2
[20] = test system: PIK3C2B
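Note: KINOMEscan kinase panel screen.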

| SMILES | %Inh [1] | %Inh [2] | %Inh [3] | %Inh [4] | %Inh [5] | %Inh [6] | %Inh [7] | %Inh [8] | %Inh [9] | %Inh [10] | %Inh [11] | %Inh [12] | %Inh [13] | %Inh [14] | %Inh [15] | %Inh [16] | %Inh [17] | %Inh [18] | %Inh [19] | %Inh [20] |
| --- | --- | --- | --- | --- | --- | --- | --- | --- | --- | --- | --- | --- | --- | --- | --- | --- | --- | --- | --- | --- |
| Cc1cccc(-c2nc(Nc3ccncc3)c3sccc3n2)n1 [GW869641] | 35% | 60% | 24% | 15% | 30% | 50% | 23% | 11% | 2% | 22% | 0% | 0% | 36% | 27% | 7% | 5% | 0% | 0% | 5% | 29% |
| CCNCC(Cc1ccccc1)NC(=O)c1cc(Br)c(-c2ccnc3[nH]ccc23)s1.Cl.Cl (stereo not shown) [GSK1383280] | 20% | 0% | 8% | 26% | 40% | 62% | 44% | 60% | 78% | 0% | 15% | 0% | 51% | 75% | 0% | 0% | 21% | 27% | 20% | 0% |
| OCCn1cc(-c2cnc3nnn(Cc4ccc5ncccc5c4)c3n2)cn1 | 0% | 0% | 0% | 6% | 13% | 0% | 11% | 0% | 0% | 0% | 0% | 0% | 0% | 0% | 0% | 0% | 0% | 5% | 0% | 0% |
| Cn1ccc2ncnc(Oc3ccc(NC(=O)Nc4cnn(C(C)(C)C)c4)c(Cl)c3)c21 | 0% | 38% | 6% | 13% | 34% | 45% | 5% | 19% | 0% | 24% | 5% | 0% | 99.6% | 100% | 5% | 0% | 0% | 0% | 0% | 27% |
| CN1CCN(CCCNc2nccc(-c3c(-c4ccc(F)cc4)nn4cc(C(N)=O)ccc34)n2)CC1 [GW622475] | 9% | 70% | 19% | 26% | 22% | 34% | 0% | 7% | 24% | 6% | 20% | 12% | 0% | 63% | 0% | 33% | 11% | 14% | 26% | 8% |
| CS(=O)(=O)c1cccc(CNc2nc(Nc3ccc4c(c3)[C@@H]3C[C@@H]4CNC3=O)ncc2C(F)(F)F)c1 | 0% | 0% | 48% | 5% | 12% | 0% | 0% | 18% | 20% | 0% | 0% | 0% | 9% | 73% | 0% | 18% | 0% | 0% | 0% | 0% |
| O=C(Nc1n[nH]c2cc(-c3ccco3)ccc12)C1CC1 [SB-737447] | 0% | 4% | 12% | 0% | 48% | 0% | 1% | 0% | 8% | 36% | 31% | 28% | 30% | 59% | 0% | 0% | 1% | 0% | 3% | 6% |
| Cn1ccc2ncnc(Oc3ccc(NC(=O)Nc4ccnc(C(F)(F)F)c4)c(Cl)c3)c21 | 0% | 14% | 0% | 23% | 13% | 100% | 7% | 0% | 0% | 21% | 0% | 0% | 97% | 100% | 0% | 5% | 0% | 24% | 8% | 0% |
| CC(C)c1nc(-c2cccc(NS(=O)(=O)c3ccccc3)c2)c(-c2ccnc(Nc3ccc4c(c3)CN(C)CC4)n2)s1 [GSK1649598] | 29% | 98.1% | 14% | 39% | 25% | 88% | 0% | 10% | 3% | 100% | 100% | 100% | 91.2% | 100% | 0% | 85% | 78% | 0% | 45% | 20% |
| C[C@@H]1CNc2c(sc3ccc4nc(-c5ccc(O)cc5)ccc4c23)C(=O)N1 | 26% | 8% | 0% | 20% | 32% | 0% | 9% | 17% | 0% | 0% | 0% | 4% | 42% | 56% | 0% | 18% | 8% | 31% | 0% | 16% |
| CC(C(=O)NC1CCN(c2ccnc(Nc3ccc(F)cc3)n2)C1)c1ccc(Cl)cc1 (stereo not shown) [GSK1379713] | 17% | 0% | 5% | 5% | 2% | 0% | 0% | 0% | 0% | 3% | 0% | 12% | 3% | 7% | 0% | 24% | 2% | 0% | 0% | 0% |
| O=C(NCC1CC1)c1ccc(-c2cc(C(=O)NC3CC3)ccc2F)cc1 [GW810445] | 35% | 10% | 0% | 0% | 26% | 12% | 0% | 0% | 4% | 0% | 0% | 0% | 0% | 0% | 0% | 0% | 0% | 0% | 0% | 0% |
| COC(=O)c1cccc(NC(=O)NC2CCN(c3ccnc(Nc4cc(OC)c(OC)c(OC)c4)n3)C2)c1 (stereo not shown) [GSK1379767] | 40% | 32% | 0% | 10% | 0% | 18% | 5% | 0% | 18% | 0% | 24% | 0% | 6% | 65% | 0% | 0% | 20% | 10% | 2% | 0% |
| COc1cccc(CNC(=O)NC2CCN(c3ccnc(Nc4cc(OC)c(OC)c(OC)c4)n3)C2)c1 (stereo not shown) [GSK1379765] | 21% | 0% | 3% | 0% | 8% | 11% | 0% | 0% | 1% | 3% | 0% | 0% | 6% | 51% | 4% | 16% | 11% | 15% | 0% | 0% |
| O=C(Nc1cccc(C(F)(F)F)c1)c1cccc(Oc2ccc3nccn3n2)c1 | 44% | 0% | 0% | 0% | 0% | 20% | 8% | 1% | 0% | 21% | 0% | 0% | 98.5% | 99.9% | 13% | 0% | 0% | 33% | 0% | 99.3% |
| NC(=O)Nc1sc(-c2ccc(F)cc2)cc1C(N)=O [GW789449] | 14% | 0% | 16% | 0% | 4% | 24% | 11% | 12% | 1% | 0% | 100% | 0% | 5% | 54% | 13% | 16% | 0% | 1% | 0% | 40% |
| CN(c1ccc2c(c1)nc(NCc1ccc(F)cc1)n2C)c1ccnc(Nc2ccc(CS(C)(=O)=O)cc2)n1.Cl [GW813244] | 0% | 0% | 0% | 10% | 35% | 12% | 15% | 0% | 0% | 0% | 0% | 0% | 99% | 100% | 0% | 14% | 0% | 0% | 0% | 0% |
